Assay results taken from PubChem BioAssay (NCI).
“And” between values parts separate entries of the source, which are not always exact repeats. Equal entries are not always repeated. The panel holds about 79,000 compounds, 15% with a hit somewhere; the sample as a whole holds those more often. The source holds several records for some structures; these can differ, active in one and inactive in another. The source made the active and inactive calls. Cut-off read from the data, not from the text of the source: active = growth inhibition above about 70%; inactive = the rest.

Legend:
[1] = NCI Yeast Anticancer Drug Screen. Data for the rad50 strain (AID 155);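 note: 0% = growth of vehicle-only cultures of the same strain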; conditions: S. cerevisiae rad50 strain growth inhibition, stronger effect = higher value
Summary of the method: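 Yeast carrying a defined DNA repair defect were exposed to test compounds, and growth was compared with vehicle-treated controls to give percent inhibition.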

[2] = NCI Yeast Anticancer Drug Screen. Data for the mec2-1 strain (AID 157); conditions: S. cerevisiae mec2-1 strain, stronger effect = higher value
Summary of the method: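 Readout is yeast growth inhibition, normalised to vehicle-treated controls, in the mec2-1 strain exposed to compound.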

[3] = NCI Yeast Anticancer Drug Screen. Data for the sgs1 mgt1 strain (AID 161);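 note: 0% = growth of cultures given vehicle only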; conditions: S. cerevisiae sgs1 mgt1 strain, stronger effect = higher value
Summary of the method: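 Growth of a repair-deficient yeast mutant was monitored after compound treatment and expressed as inhibition relative to vehicle-treated cultures.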

[4] = NCI Yeast Anticancer Drug Screen. Data for the cln2 rad14 strain (AID 165);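 note: 0% = growth equal to vehicle treated cultures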; conditions: S. cerevisiae cln2 rad14 strain, stronger effect = higher value
Summary of the method: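 Relative to vehicle controls, growth inhibition of compound-treated cln2 rad14 yeast was recorded.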

[5] = NCI Yeast Anticancer Drug Screen. Data for the bub3 strain (AID 167); conditions: S. cerevisiae bub3 mutant strain, stronger effect = higher value
Summary of the method: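 Compounds were applied to a genetically altered yeast strain carrying a cell-cycle control defect. Growth inhibition was scored against vehicle-treated controls.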

[6] = NCI Yeast Anticancer Drug Screen. Data for the mlh1 rad18 strain (AID 175); conditions: S. cerevisiae mlh1 rad18 strain growth inhibition, stronger effect = higher value
Summary of the method: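 Test agents were incubated with a yeast strain of defined genotype (DNA damage repair defect). Inhibition of growth was derived by comparison with vehicle-exposed cultures.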

[7] = at 5.0 µM (retest, dose inferred, filed as 0.5)
[8] = at 50.0 µM (retest, dose inferred, filed as 5.0)

Measured: growth inhibition

COc1cc[c]([Sb]([Br])([CH]=C(C)C)([CH]=C(C)C)[CH]=C(C)C)cc1
active: [1]; at 50.0 µM 80.8% | [2]; [8] 85% | [2]; at 50.0 µM 76.5% | [5]; [8] 72% | [5]; at 50.0 µM 80.3% | [6]; [8] 73% | [6]; at 50.0 µM 72.8%
inactive: [1]; [7] -1% | [1]; [8] 67% | [2]; [7] -5% | [3]; [7] -1% | [3]; [8] 62% | [3]; at 50.0 µM 35% | [4]; [7] -12% | [4]; [8] 54% | [4]; at 50.0 µM 49.2% | [5]; [7] -9% | [6]; [7] -6%

CC[C@@]1(O)C[C@H](OC2CC(N(C)C)C(OC3CC(O)C(OC4CCC(=O)C(C)O4)C(C)O3)C(C)O2)c2c(cc3c(c2O)C(=O)c2c(O)ccc(O)c2C3=O)[C@H]1C(=O)OC (some centres not stated)
92% (active) and 67% (inactive): [5]; [7]
active: [1]; [7] 95% and 89% | [1]; [8] 98% | [1]; at 50.0 µM 88.1% and 91.8% | [2]; [7] 95% and 78% | [2]; [8] 99% | [2]; at 50.0 µM 91.2% and 93.5% | [3]; [7] 95% and 87% | [3]; [8] 99% and 98% | [3]; at 50.0 µM 89.8% and 92.3% | [4]; [7] 91% and 71% | [4]; [8] 97% | [4]; at 50.0 µM 88.7% and 91.2% | [5]; [8] 98% | [5]; at 50.0 µM 89.3% and 92.3% | [6]; [7] 96% and 80% | [6]; [8] 98% | [6]; at 50.0 µM 88.2% and 91.7%

CS/C([S-])=N/N=C/c1ccccn1.[Cl][Pt+]
inactive: [1]; [7] 1% | [1]; [8] 58% | [2]; [7] 3% | [2]; at 50.0 µM 38% | [3]; [7] 20% | [4]; [7] -3% | [4]; [8] 29% | [4]; at 50.0 µM 9.15% | [5]; [7] -4% | [5]; at 50.0 µM 19.6% | [6]; [7] 33% | [6]; at 50.0 µM 64.2%
active: [1]; at 50.0 µM 82.2% | [2]; [8] 80% | [3]; [8] 96% | [3]; at 50.0 µM 89.6% | [5]; [8] 77% | [6]; [8] 93%

CCN1CCC(O)(c2ccc(Cl)c(Cl)c2)C(C(=O)c2ccc(Cl)c(Cl)c2)C1 (configuration not stated)
inactive: [2]; [7] 57% | [4]; [7] 60% | [6]; [7] 54%
active: [1]; [7] 75% | [1]; [8] 99% | [1]; at 50.0 µM 99.7% | [2]; [8] 100% | [2]; at 50.0 µM 99.6% | [3]; [7] 78% | [3]; [8] 99% | [3]; at 50.0 µM 99.7% | [4]; [8] 99% | [4]; at 50.0 µM 98.9% | [5]; [7] 71% | [5]; [8] 98% | [5]; at 50.0 µM 98.8% | [6]; [8] 99% | [6]; at 50.0 µM 99.6%

CC[C@@]1(O)C(=O)OCc2c1cc1n(c2=O)Cc2cc3cc4c(cc3nc2-1)OCO4
inactive: [4]; [7] 48% | [4]; [8] 47% | [6]; at 50.0 µM 34.4%
active: [1]; [7] 95% | [1]; [8] 92% | [1]; at 50.0 µM 72.4% | [2]; [7] 97% | [2]; [8] 94% | [2]; at 50.0 µM 81.3% | [3]; [7] 91% | [3]; [8] 85% | [3]; at 50.0 µM 80.9% | [4]; at 50.0 µM 71.7% | [5]; [7] 85% | [5]; [8] 83% | [5]; at 50.0 µM 74.3% | [6]; [7] 91% | [6]; [8] 89%

O=c1oc2ccccc2c(O)c1C(c1ccc(-c2ccccc2)cc1)c1c(O)c2ccccc2oc1=O
active: [1]; at 50.0 µM 78.1% | [2]; [8] 97% | [2]; at 50.0 µM 89.8% | [3]; [8] 97% | [3]; at 50.0 µM 81.6% | [4]; [8] 97% | [4]; at 50.0 µM 85.2% | [5]; [8] 97% | [5]; at 50.0 µM 77.5% | [6]; [8] 88% | [6]; at 50.0 µM 89.3%
inactive: [1]; [7] 9% | [1]; [8] 52% | [2]; [7] 7% | [3]; [7] -16% | [4]; [7] 19% | [5]; [7] 14% | [6]; [7] 16%

[C](#Cc1ccccc1)[Hg][C]#Cc1ccccc1
active: [1]; [8] 99% | [1]; at 50.0 µM 98.8% | [2]; [7] 94% | [2]; [8] 99% | [2]; at 50.0 µM 98.8% | [3]; [7] 94% | [3]; [8] 100% | [3]; at 50.0 µM 99% | [4]; [8] 99% | [4]; at 50.0 µM 84.9% | [5]; [8] 99% | [5]; at 50.0 µM 98.3% | [6]; [8] 99% | [6]; at 50.0 µM 98.8%
inactive: [1]; [7] 65% | [4]; [7] 26% | [5]; [7] 21% | [6]; [7] 24%

C/C(=C\c1ccc2c(c1)OCO2)[N+](=O)[O-]
inactive: [2]; [7] 7% | [3]; [7] 16% | [4]; [7] -6% | [4]; at 50.0 µM 40.1% | [5]; [7] 10% | [5]; at 50.0 µM 51% | [6]; [7] 11%
active: [1]; [7] 93% | [1]; [8] 98% | [1]; at 50.0 µM 98.2% | [2]; [8] 100% | [2]; at 50.0 µM 73.5% | [3]; [8] 97% | [3]; at 50.0 µM 83.4% | [4]; [8] 99% | [5]; [8] 96% | [6]; [8] 99% | [6]; at 50.0 µM 70.8%

Cc1nc2c(Br)cc(Br)cc2c(=O)n1-c1ccccc1N
inactive: [1]; [7] 19% | [1]; [8] 22% | [1]; at 50.0 µM 63% | [2]; [7] 15% | [2]; [8] 17% | [2]; at 50.0 µM 9.45% | [3]; [7] 13% | [3]; [8] 24% | [3]; at 50.0 µM 63.8% | [4]; [7] 18% | [4]; [8] 37% | [4]; at 50.0 µM 19.4% | [5]; [7] 3% | [5]; [8] 4% | [6]; [7] 37% | [6]; [8] 34% | [6]; at 50.0 µM 46.2%
active: [5]; at 50.0 µM 70.2%
